FLuc modulator – counter-screen for miR-21 project: firefly luciferase inhibitors or activators | P08659 | purified FLuc, Km substrates, luminescence inhibition | Potency, µM (titrated, usually from 57.5 µM), without a hit: at the top dose activity change, negative = inhibition, usual class: inhibitors | 360,000 compounds, 6.9% hits | AID 588342;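 note: plate controls were vehicle for no effect and reference inhibitor for full effect; nearly all actives have a fitted effect of over 55% in size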
Target sequence (P08659 whole entry, looked up): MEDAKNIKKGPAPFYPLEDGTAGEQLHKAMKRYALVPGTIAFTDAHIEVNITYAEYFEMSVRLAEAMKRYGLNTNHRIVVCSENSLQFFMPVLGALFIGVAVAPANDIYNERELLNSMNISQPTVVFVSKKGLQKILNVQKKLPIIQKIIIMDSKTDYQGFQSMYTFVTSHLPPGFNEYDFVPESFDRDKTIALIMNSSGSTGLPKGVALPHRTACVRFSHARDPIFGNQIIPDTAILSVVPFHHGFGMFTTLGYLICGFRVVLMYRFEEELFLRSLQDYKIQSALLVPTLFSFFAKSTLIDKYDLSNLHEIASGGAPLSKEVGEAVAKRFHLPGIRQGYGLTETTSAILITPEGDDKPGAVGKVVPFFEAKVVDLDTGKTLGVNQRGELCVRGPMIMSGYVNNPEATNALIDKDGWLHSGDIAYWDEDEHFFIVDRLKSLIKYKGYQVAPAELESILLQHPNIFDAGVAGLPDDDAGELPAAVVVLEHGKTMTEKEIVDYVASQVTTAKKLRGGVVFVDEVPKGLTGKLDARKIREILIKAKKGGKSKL
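Purified P. pyralis luciferase, 10 nM final, with Km-level 10 uM D-luciferin and 10 uM ATP in 50 mM Tris acetate pH 7.5, 10 mM Mg acetate, 0.01% Tween-20, 0.05% BSA; 6-point qHTS titration about 60 µM downward; luminescence read.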
NPC1 promoter act – activators of NPC1 promoter | Huh7 NPC1 promoter luciferase reporter, 24 h | Potency, µM (highest dose often 9.22 µM), without a hit: at the highest dose activation, hits mostly activators | 320,000 compounds, 2.4% hits | AID 485313; note: % of control where 0% means no effect; nearly all actives have a fitted effect of over 60% in size
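Stable NPC1-promoter luciferase Huh7 line; cpd (DMSO) 24 h, 37 °C, 5% CO2; Amplite luciferase reagent 10 min RT; luminescence readout. qHTS format.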
Luc counter – Kinase-Glo luciferase inhibition (counter-screen); Q27757; 200,000 compounds, 0.28% hits; Kinase-Glo luciferase, ATP luminescence, 8 min; Potency, µM (highest dose often 38.3 µM), for inactives: at the top dose activity change, negative = inhibition, usual class: inhibitors; note: % is set by controls: 0 for no effect and ±100 for the full control effect; nearly all actives have a fitted effect of over 60% in size
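Compound is pinned into ATP-containing buffer (10 uM ATP, imidazole pH 7.2, 7 mM MgCl2). Kinase-Glo luciferase reagent is then added. Light output is recorded following an 8-min room-temperature incubation.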
Rab9 prom act – activates the Rab9 promoter; Huh7 Rab9 promoter-luciferase reporter, luminescence, 24 h; 320,000 compounds, 2.8% hits; Potency, µM (series often up to 9.22 µM), for inactives: at the highest dose activation, negative = inhibition, hits mostly activators; note: % of control where 0% means no effect; nearly all actives have a fitted effect of over 60% in size
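Rab9 promoter-driven luciferase in stably transfected Huh7 cells; 1500 cells/well rested 2 h, exposed to compound in DMSO for 24 h at 37 °C, 5% CO2. Luminescence read 10 min after adding luciferase reagent at ambient temperature.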
SMN2 splice up – enhancers of SMN2 splice variant expression | HEK293 SMN2-luciferase splicing reporter, luminescence, 30-36 h | Potency, µM (top dose mostly 46.1 µM), for the others: at the top dose activity change, positive = activation, actives largely listed as activators | 210,000 compounds, 2.8% hits | AID 1458; note: % of control where 0% means no effect; nearly all actives have a fitted effect of over 55% in size
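qHTS luciferase splicing reporter: luminescence rises when SMN2 exon 7 is included in transfected HEK293 cells. Compound exposure lasted 30-36 h at 37C, with 4.5 mM final sodium butyrate as control, followed by a ONE-Glo read.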
ELG1 genotoxic – inducers of genotoxicity in HEK293T ELG1-luciferase cells | 330,000 compounds, 1.3% hits | HEK293T ELG1-luciferase reporter, luminescence, 16 h | AID 504466 | Potency, µM (titrated, usually from 46 µM), without a hit: at the highest dose activity change, positive = activation, actives largely listed as activators; note: % of control where 0% means no effect; nearly all actives have a fitted effect of over 60% in size
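Cells (2,000/well) expressing the ELG1-luciferase fusion are dosed by pin tool and kept 16 hr at 37 °C, 5% CO2. Signal comes from ONE-Glo luciferase reagent after 30 min at room temperature.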
Active calls of the source: *; ? = inconclusive; . = no result shown; ! = a repeat was not active. In the library only some 7.5% were active in any assay of this set; here they are far more common. Calls come from the whole dose curve; as a rule, active = well fitted curve in the direction sought with a large enough effect; inconclusive = small, poorly fitted or top-dose-only effect, or another doubt; inactive = no such curve, though single readings can be large; an effect the other way counts as inactive or inconclusive. Potency is the fitted concentration of half-maximal effect.

SMILES	FLuc modulator	NPC1 promoter act	Luc counter	Rab9 prom act	SMN2 splice up	ELG1 genotoxic
CCCCOc1ccc(C(=O)Nc2ccc(-c3nc4ccccc4s3)cc2C)cc1	-15.7%	.	.	.	-15.0%	.
O=C(/C=C/c1ccccc1Cl)NCc1ccco1	23.9µM*	?	-4.9%	-22.0%	24.0%	8.7%
CC(C)(C)C(=O)Nc1cccc(-c2nc3ccccc3c(=O)o2)c1	15.1µM*	?	-1.2%	?	-2.7%	10.7%
COc1ccc2c(c1)CCc1c(C(=O)NC3CCCCC3)noc1-2	1.35µM*	1.41µM*	-11.9%	1.12µM*	7.08µM*	?
CCCOc1ccccc1C(=O)Nc1ccc(-c2nc3ccc(C)cc3s2)cc1	4.78µM*	.	.	.	12.6µM*	.
CCOc1ccc(NC(=O)c2ccc3c(c2)C(=O)N(Cc2ccncc2)C3=O)cc1	?	-7.4%	.	-4.0%	.	0.8%
O=C(C1CCCO1)N1CCN(c2c3c(nc4cc(-c5ccc(F)cc5)nn24)CCC3)CC1 (stereo not drawn)	4.78µM*	0.6%	3.8%	2.0%	-1.8%	-0.2%
COC(=O)COc1cccc(NC(=O)c2cccc(C)c2)c1	?	1.4%	0.7%	-2.9%	7.6%	2.6%
CCOC(=O)N1CCC(NS(=O)(=O)c2cc(C(=O)OC)n(C)c2)CC1	1.3%	-6.8%	.	-0.3%	.	-0.2%
CC(=O)C1=C(NC(=O)c2ccc(F)cc2)CC2C1C2(C)C (stereo not drawn)	21.3µM*	0.8%	-2.1%	13.3%	-15.6%	-4.5%
COc1ccc(C(=O)Nn2c(SCC(=O)c3ccccc3)nc3ccccc3c2=O)cc1	6.75µM*	1.41µM*	-9.1%	0.562µM*	-45.4%	?
Nc1nnc(-c2ccccc2[N+](=O)[O-])o1	-7.6%	-1.2%	1.2%	-4.8%	-0.9%	1.8%
CNc1ncnc2ccc(-c3c(C)noc3C)cc12	3.2%	-1.3%	.	-1.1%	.	.
COc1cccc(Cn2cc(C(=O)c3ccc(Cl)cc3)c(=O)c3ccccc32)c1	1.7%	.	.	.	-1.6%	.
O=C(c1cc(-c2ccc(F)cc2)on1)N1CCCc2ccccc21	10.7µM*	22.1%	0.0%	?	?	?
COc1ccc(NC(=O)Nc2cnccn2)cc1OC	3.6%	-3.9%	.	1.7%	.	0.6%
CCC(=O)Nc1ccccc1C(=O)OCC(=O)Nc1ccc(S(N)(=O)=O)cc1	1.8%	-0.5%	1.7%	2.3%	17.7%	-3.0%
O=C(/C=C/c1ccc2c(c1)OCO2)Nc1nc2ccccc2s1	1.2µM*	1.58µM*	-3.1%	0.794µM*	3.55µM*	18.4µM*
COC(=O)c1ccc(-c2ccc(F)cc2)nc1C	3.38µM*	3.55µM*	-5.0%	3.55µM*	?	?
CC(=O)Nc1cccc(C(=O)OCC(=O)N2CCC(c3ccccc3)=N2)c1	15.1µM*	?	.	?	.	?
O=C1c2ccccc2C(=O)N1OCc1ccccc1[N+](=O)[O-]	16.9µM*	-0.9%	-2.6%	-3.1%	1.1%	-0.9%
CC(=O)Nc1cccc(C(=O)N/N=C/c2c[nH]c3ccccc23)c1	15.1µM*	27.6%	.	22.7%	.	3.9%
Cc1ccc(NCc2nc3ccccc3n2C)cc1	3.38µM*	1.12µM*	?	0.631µM*	2.24µM*	1.46µM*
O=C(Nc1ccncc1)c1ccccc1Cl	-10.8%	-1.1%	.	-5.1%	.	-5.5%
Oc1ccc2ccccc2c1C=NCc1ccccc1	10.7µM*	-2.9%	.	11.2%	.	-7.0%
SMILES	FLuc modulator	NPC1 promoter act	Luc counter	Rab9 prom act	SMN2 splice up	ELG1 genotoxic
CCOc1ccc(CCNC(=O)c2ccc3c(c2)N(Cc2ccccc2F)C(=O)c2ccccc2S3=O)cc1OCC (stereo not drawn)	0.9%	.	.	.	-9.6%	.
O=C(/C=C/c1ccccc1)Nc1cccc(C(=O)O)c1	0.0675µM*	?	-19.3%	?	.	-14.7%
COc1cccc2c1-c1c(C(=O)O)cccc1C2=O	12.1%	-4.2%	.	-1.3%	.	0.0%
Cc1ccc(N2NC(C)(c3cccs3)NC2=S)cc1 (stereo not drawn)	9.53µM*	4.47µM*	4.2%	3.55µM*	22.4%	?
O=C(Cc1ccccc1F)OCC(=O)N1CCc2ccccc21	6.75µM*	1.0%	-1.9%	0.0%	3.7%	7.8%
Cc1cccc(-c2cc3nc4c(c(N5CCCC(O)C5)n3n2)CCC4)c1 (stereo not drawn)	-17.1%	0.3%	0.2%	-3.2%	-22.2%	-14.6%
Cc1cc(NC(=O)c2ccc(-c3ccccc3F)o2)no1	15.1µM*	3.55µM*	-0.6%	4.47µM*	12.6µM*	?
Cc1cc(=O)oc2c(C)c(OC(C)C(=O)NCC3CCC(C(=O)O)CC3)ccc12 (stereo not drawn)	-0.5%	6.3%	.	-1.3%	.	1.1%
CCOC(=O)c1sc2nc3c(SCCC(=O)O)cc(C(=O)c4cc(OC)ccc4O)cn3c(=O)c2c1C	3.01µM*	1.5%	1.5%	1.6%	-19.6%	0.6%
CCOC(=O)c1sc(Nc2nc3c(OC)cccc3s2)cc1C	7.57µM*	?	1.5%	?	-108.0%	-0.6%
COc1ccc(C(C)=O)c(O)c1	.	.	-13.5%	.	-6.9%	.
CC(=O)Oc1ccc(/C=C2\N=C(C3CCCCC3)OC2=O)cc1	16.9µM*	0.4%	1.6%	-4.2%	3.6%	-0.1%
Cc1c(-c2nc(-c3ccccc3F)no2)nnn1-c1cc(F)ccc1F	0.169µM*	.	.	.	.	.
Cc1cc(C)n(CCc2nc(-c3ccc(F)cc3)cs2)n1	-18.9%	-1.3%	1.4%	5.8%	.	-2.3%
Oc1c(C(Nc2nc3ccccc3s2)c2ccco2)ccc2cccnc12 (stereo not drawn)	15.1µM*	-1.5%	12.7%	4.4%	-99.1%	18.4µM*
CC(=O)Nc1ccc(NC(=O)CSc2ccc3nnc(-c4cccnc4)n3n2)cc1	-0.3%	3.7%	.	5.6%	.	-0.6%
COc1ccc(/C(N)=N/OC(=O)Cc2cccs2)cc1OC	23.9µM*	10.7%	1.4%	5.8%	23.4%	12.4%
CCN1CCN(C(=O)c2ccc3c(c2)N(Cc2ccc(Cl)cc2)C(=O)c2ccccc2S3=O)CC1 (stereo not drawn)	-1.0%	.	.	.	-1.7%	.
COc1ccc(CCNc2nc(C)c(C(C)=O)s2)cc1OC	?	1.5%	.	-0.5%	.	-16.6%
Cc1ccc(Nc2ncnc3c2cnn3-c2ccccc2)c(C)c1	19µM*	.	.	.	.	.
COc1ccccc1C(=O)c1nc2ccccc2n1C	0.7%	28.6%	.	0.7%	.	0.1%
CCOc1ccccc1C(=O)N1CCN(c2ccc(C(F)(F)F)cn2)CC1	-0.7%	-9.4%	0.7%	-8.2%	-81.3%	-8.6%
CNC(=S)SCCOc1ccccc1	15.1µM*	1.9%	.	10.4%	.	0.9%
O=C(Nc1cc2c(cc1Br)OCCO2)c1cccs1	10.7µM*	2.82µM*	14.2%	2.51µM*	22.4µM*	11.6µM*
O=C(NCCN1CCN(c2cccc(Cl)c2)CC1)C1COc2ccccc2C1 (stereo not drawn)	-5.8%	.	.	.	.	.

Screens as filed in PubChem BioAssay.
